Sampled rows, rich in hits. Any-hit rate of the full collection: about 3.4%.
GPR151 ag – activators of human GPR151, primary screen, cell-based, PathHunter beta-arrestin, luminescence; G-protein coupled receptor 151 (Homo sapiens), Q8TDV0; PathHunter beta-arrestin GPR151 cells; activation, % at 11.2 µM; actives 1% (n = 650,000); AID 1508602, 2020; in the data active = activation above about 4.9%;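 also: 0% = median of compound wells and 100% = cells with positive control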
Target sequence (Q8TDV0 whole entry, looked up): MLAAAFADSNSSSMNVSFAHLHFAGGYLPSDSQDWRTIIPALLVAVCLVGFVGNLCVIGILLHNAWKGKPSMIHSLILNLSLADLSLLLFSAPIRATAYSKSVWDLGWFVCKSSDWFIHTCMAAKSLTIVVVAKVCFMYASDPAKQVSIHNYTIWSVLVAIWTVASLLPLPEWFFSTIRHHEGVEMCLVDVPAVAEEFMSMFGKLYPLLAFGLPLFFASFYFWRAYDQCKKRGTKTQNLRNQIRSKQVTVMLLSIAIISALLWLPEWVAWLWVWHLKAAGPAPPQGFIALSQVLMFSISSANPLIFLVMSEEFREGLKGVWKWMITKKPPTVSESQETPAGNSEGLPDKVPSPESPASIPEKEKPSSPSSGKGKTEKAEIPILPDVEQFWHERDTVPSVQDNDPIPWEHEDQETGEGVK
MITF inh – MITF inhibitors, primary screen, biochemical, AlphaScreen, human. Microphthalmia-associated transcription factor (Homo sapiens), O75030. AlphaScreen MITF homodimerization, bead proximity signal. inhibition, % at 2.6 µM. actives 0.91% (n = 650,000). AID 1259374, 2018; in the data active = inhibition above about 50%;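 also: 0% = vehicle wells with protein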
FBW7 act – FBW7 E3 ligase activators, primary screen, biochemical, AlphaScreen, human; F-box/WD repeat-containing protein 7 (Homo sapiens), Q969H0; actives 0.13% (n = 650,000); AID 1259310, 2017; AlphaScreen FBW7–phospho-cyclin E peptide binding, activator screen; normalized activity (activation), % at 26.1 µM; in the data active = normalized activity above about 1.9%;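 also: purified mutant Fbw7 with reduced substrate affinity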
TEAD-YAP inh – TEAD-YAP interaction inhibition, primary screen, TEAD-YAP interaction inhibitor project, luminescence, HEK-TIYL cells. actives 1.4% (n = 640,000). AID 1259422, 2018. TEAD-Gal4/YAP UAS-luciferase luminescence. inhibition, % at 9.12 µM; in the data active = inhibition above about 32%;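 also: 0% = median of test compound wells and 100% = reference inhibitor wells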
GPR151 conf act – GPR151 activators, triplicate retest, confirmation, cell-based, PathHunter beta-arrestin, luminescence; 6,700 tested, under 10 active; shares compounds with GPR151 ag; GPR151 PathHunter beta-arrestin cells, 90 min; % of EA-reagent control over plate median; activation, % at 11.2 µM;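 active = mean percent activation across replicates above the confirmation screen cutoff of 4.91%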
GPR119 ag – GPR119 activators in beta-arrestin cells, counter-screen for GPR151 activator project, cell-based, PathHunter beta-arrestin, luminescence, triplicate; shares compounds with GPR151 ag; 90 min; 0 = compound-well median, 100 = enzyme-acceptor control; activation, % at 11.2 µM; actives 0.3% (n = 6,700);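 active = mean percent activation in the counterscreen above 29.09%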;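 also: counterscreen on off-target GPR119 to flag nonselective hits from the GPR151 activator screen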
* marks the source's active call; other numbers are inactive results; x = no result shown.

SMILES	GPR151 ag	MITF inh	FBW7 act	TEAD-YAP inh	GPR151 conf act	GPR119 ag
Cc1nc2ccccc2c(=O)n1-c1ccc(N2CCOCC2)c(C(F)(F)F)c1	5.9*	-4.9	-0.1	8.9	1.2	-3.6
O=c1[nH]c(=O)n(Cc2ccccc2Cl)c(O)c1C=NCc1ccc2c(c1)OCO2	-1.1	9.1	0.2	6.8	x	x
N#CCCn1cc(CNCc2ccccc2)c(-c2ccc(F)cc2)n1	0.1	8.1	-0.1	3.5	x	x
COc1ccc(CN2CCC(CO)(Cc3ccccc3)CC2)cc1Cn1cccn1	9.4*	5.6	0.1	5.6	-0.7	-6.3
Cn1ccnc1N1CCN(C(=O)c2cccc(F)c2)CC1	5.1*	9.2	0.1	4.7	-1.1	-12.5
CC(=O)Nc1ccc(C(C(F)(F)F)(C(F)(F)F)C(F)(F)F)cc1[N+](=O)[O-]	5.0*	2.6	0.1	-8.2	0.0	-4.7
Cn1c(=S)oc2cc(S(=O)(=O)N3CCOCC3)ccc21	-2.3	6.7	-0.1	0.6	x	x
Cc1cc(NC(=O)C2CC2)n(-c2nc3ccccc3[nH]2)n1	9.1*	-0.8	-0.1	28.7	-0.2	-5.2
COc1ccc(NC(=O)c2cc3cc(Cl)ccc3oc2=O)cc1	6.3*	-2.1	0.0	-3.9	0.1	14.8
CCCCn1nnnc1SCC(=O)NNC(=O)c1ccco1	5.9*	13.1	0.5	12.3	0.7	4.4
c1ccc(-c2nc(NC3CC3)cc(-c3cccnc3)n2)cc1	1.2	17.0	0.1	23.1	x	x
COc1ccccc1/C=N/N=C1/NC(=O)C(CC(=O)Nc2cccc(C(C)=O)c2)S1 (configuration not stated)	12.3*	-5.1	-0.1	-5.5	1.3	19.8
COCC(=O)NCC1CCC2(CCN(C/C(C)=C/c3ccccc3)CC2)O1 (configuration not stated)	5.1*	-4.3	-0.1	4.9	0.7	10.0
CC(C)=NNc1nnc2c(n1)[nH]c1ccc(C)cc12	-0.2	1.3	-0.3	6.7	x	x
CCNc1nc(Oc2ccc(=O)[nH]n2)nc(SC)n1	0.6	8.4	0.1	1.8	x	x
Cc1cc(Nc2ccc(N3CCOCC3)cc2)nc(Nc2ccc(-n3ccnc3)cc2)n1	8.9*	3.5	-0.2	99.0*	3.4	63.2*
c1coc(Cn2nnnc2CN2CCN(C3CCCC3)CC2)c1	0.9	-1.4	0.1	-2.1	x	x
O=c1[nH]c(NC2CCN(S(=O)(=O)c3ccc4c(c3)OCCO4)CC2)nc2c1CCCC2	-0.6	5.4	-0.1	9.7	x	x
C=CCNCCOCCOc1cccc(OCC)c1	1.3	13.4	0.1	-1.9	x	x
Cc1cccc(-n2nc3c(c2NC(=O)c2cccc([N+](=O)[O-])c2C)CSC3)c1C	-0.9	-1.3	-0.2	11.5	x	x
O=C(NC1CCCCC1O)c1ccccc1C(F)(F)F (configuration not stated)	9.2*	16.1	0.3	-5.4	-0.3	-10.2
O=C(Cn1cc2c(n1)CCCC2)NCCCN1CCN(C2CCCCC2)CC1	5.0*	13.5	0.2	6.2	0.7	10.8
CC(C)c1cc(CNC(=O)c2cc(COc3cccc4cnccc34)on2)on1	-0.1	11.6	0.2	15.4	x	x
Cc1cccc(NC(=O)c2cc(N3C(=O)CCC3=O)ccc2N2CCCCC2)c1	8.2*	-14.5	-0.1	3.7	0.0	8.5
O=C(NCCc1ccccc1)C(F)(F)C(F)F	19.0*	6.2	-0.2	0.4	-0.4	1.5
CCOC(=O)c1c(NC(=O)c2cc3cc(Cl)ccc3oc2=O)sc(C(C)=O)c1C	8.1*	1.3	0.0	5.6	-1.4	-15.3
COc1cc(C)ccc1OCCCN1CC(C)OC(C)C1 (configuration not stated)	0.2	45.2	0.1	-11.1	x	x
CC(C)CC(=O)N1CCC(n2nnc3ccccc3c2=O)CC1	6.0*	27.2	1.1	0.3	1.0	5.1

Bioassay records (PubChem BioAssay)
